SKKanGAS inh: inhibitors of SKKanGAS S. pyogenes growth in kanamycin (SK-promoter or general growth effect); BacTiter-Glo, 6 h; inhibition, % at 7.5 µM; 300,000 tested, 1.3% active;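 active means mean replicate score, as percent of positive control median, at least 50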;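 further: strain carries kanamycin resistance gene driven by streptokinase promoter and grows in 40 µg/ml kanamycin; loss of luminescence reflects streptokinase promoter inhibition or plain growth inhibition; 0% = median of DMSO wells and 100% = positive control at its reference dose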
NALP1 yeast inh: NALP1 inhibition. S. cerevisiae NALP1/ASC/caspase-1 growth, X-gal OD620, 72 h. inhibition, % at 10 µM. 280,000 tested, 0.61% active. AID 2071; in the data active means inhibition mostly above about 24%, no sharp cut-off; inactive means mostly below about 32%
tim23-1 inh: tim23-1 yeast growth inhibition. S. cerevisiae tim23-1 growth, BacTiter-Glo luminescence, 24 h. inhibition, % at 20 µM. 330,000 tested, 1.3% active;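 active means growth inhibition of the mutant yeast at or above 50%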;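 further: temperature-sensitive mutant grown at 25 °C; plate controls were DMSO-treated mutant yeast for no effect and medium wells lacking yeast for full effect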
TIM10 inh: growth inhibitors of TIM10 yeast strain; 330,000 tested, 1.4% active; inhibition, % at 10 µM; S. cerevisiae TIM10 strain growth, BacTiter-Glo luminescence, 24 h;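 active means inhibition of 40% or more at the single tested concentration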;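 further: wild-type TIM10 isogenic control strain grown at permissive 25 °C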
tim10-1 inh: inhibits growth of tim10-1 mutant yeast. S. cerevisiae tim10-1 ts strain growth, BacTiter-Glo, 24 h. inhibition, % at 20 µM. 330,000 tested, 2.2% active;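 active means inhibition of at least 40%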;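 further: mutant grown at 25 °C; 0% = DMSO wells with yeast and 100% = wells holding no yeast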
PfHsp90 yeast 2: inhibits growth of yeast expressing Plasmodium falciparum Hsp90 | S. cerevisiae expressing PfHsp90, BacTiter-Glo ATP, 48 h; yeast lacking PDR1 and PDR3 efflux regulators | inhibition, % at 9.4 µM | 310,000 tested, 0.32% active;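 active means every replicate shows inhibition above about 80%, whatever the replicate mean, limit read from the data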;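 further: 0% = DMSO neutral controls and 100% = 20 µM radicicol positive controls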
tim10-1 conf: confirmation of tim10-1 mutant yeast growth inhibitors | shares compounds with tim10-1 inh | S. cerevisiae tim10-1 ts strain growth, BacTiter-Glo, 24 h | inhibition, % at 20 µM | 7,400 tested, 56% active | AID 463213;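 active means inhibition of yeast growth at or above a set limit in either of two repeat tests at 20 µM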;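 further: tim10-1 mutant grown at permissive 25 °C to find synthetic lethal compounds; 0% = DMSO yeast wells and 100% = medium wells without yeast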
Starred values were filed as active, the others as inactive; nt = no result given. This is a sample that favours compounds with a hit; in the whole collection about 4.8% have one here.

SMILES	SKKanGAS inh	NALP1 yeast inh	tim23-1 inh	TIM10 inh	tim10-1 inh	PfHsp90 yeast 2	tim10-1 conf
COc1ccc(CCNC(=O)CSc2nc3[nH]ncc3c(=O)n2-c2ccc(Cl)cc2Cl)cc1OC	-3.2	18.6	4.9	-11.9	6.5	-0.3	nt
Cn1c(CNS(=O)(=O)c2ccc(Br)cc2)n[nH]c1=S	-4.1	-19.9	6.3	11.6	11.8	nt	nt
O=C(CSc1ccccn1)N1CCN(c2cccc(Cl)c2)CC1	-6.4	3.7	17.8	14.2	43.2*	14.4	17.4
Cc1ccc(CN2CCSc3ccc(C(=O)NCC4CCCO4)cc32)cc1 (stereo not given)	0.4	3.3	44.4	21.3	41.1*	-14.0	16.5
Cc1ccc(NC(=O)c2ccc(OC(=O)COc3ccc(Cl)cc3C)cc2)cc1	-5.9	24.0	3.3	7.9	7.1	-20.9	nt
CCc1nnc(N/N=C/c2ccc(N3CCC(C)CC3)c([N+](=O)[O-])c2)n1N	0.0	-0.2	30.6	36.1	47.6*	-47.0	42.0*
CNC(C)C#Cc1c(-c2cc(OC)c(OC)c(OC)c2)noc1C (stereo not given)	3.9	18.5	21.1	5.5	10.9	24.3	nt
O=C(c1cccc(COc2ccc(Cl)cc2Cl)c1)N1CCN(c2ccccn2)CC1	53.1*	9.3	30.1	32.8	42.2*	10.7	22.9
CC(C)c1nnc(NC(=O)CCS(=O)(=O)c2nc(-c3cccs3)cc(C(F)(F)F)n2)s1	-9.6	-6.1	44.4	28.3	61.1*	nt	44.5*
Cc1cccc(NC(=O)CN2CCc3cc4c(cc3C2C)OCCCO4)c1 (stereo not given)	-1.3	25.2	30.6	31.5	25.0	-0.8	nt
CC1=C/C(=C(/c2cc(C)c(O)c(Br)c2)c2ccccc2S(=O)(=O)O)C=C(Br)C1=O	40.8	-5.3	49.7	37.5	54.2*	17.6	43.8*
CC(C)n1c(O)c(N=NC(=O)C2COc3ccccc3O2)c2ccccc21 (stereo not given)	-13.2	-14.8	39.6	29.2	47.9*	-15.6	27.5
CCC(=O)Nc1cccc(C(=O)/C=C/c2ccccc2)c1	-4.3	13.5	34.0	19.9	42.0*	3.9	42.6*
COc1ccc(Br)cc1CSC(=N)N	-2.0	7.4	11.0	-11.2	-3.1	19.4	nt
Cc1ccc2sc(N(CCN(C)C)C(=O)c3ccc(S(=O)(=O)N4CC(C)OC(C)C4)cc3)nc2c1C (stereo not given)	0.9	-1.8	26.5	28.6	40.3*	-29.9	24.1
CCCCc1ccccc1NC(=S)NC1CCCC1	-7.8	9.7	39.5	32.4	42.7*	-35.8	12.4
CC(=O)c1ccc(Sc2nnnn2-c2ccccc2)c([N+](=O)[O-])c1	-4.0	8.3	46.2	16.5	45.6*	-9.5	30.7
CC(C)c1ccc(/C=C/C(=O)N2CCOCC2)cc1	-4.9	14.2	11.0	18.6	15.5	13.4	nt
CC(=O)c1ccc(OCCCC(=O)OCC(=O)N2CCN(c3ccccc3)CC2)cc1	-8.7	1.3	23.4	6.7	6.2	2.4	nt
CC(=C/c1ccc(C(C)C)cc1)/C=N/NC(=O)CSc1ccccn1	67.6*	9.3	-1.5	29.0	46.5*	-2.3	20.3
Cc1ccc(NC(=O)N2CCN(C(=O)C3CCCO3)CC2)cc1 (stereo not given)	-2.8	19.8	-10.2	4.1	-21.4	8.5	nt
COc1ccc(/C=N/Nc2ncnc3sc4c(c23)CCCC4)cc1OC	1.6	22.4	10.7	25.9	40.8*	-14.3	17.9
CCn1c(C)c(C)c2cc(C(=O)NCCCN3CCOCC3)ccc21	0.5	9.0	-2.1	2.7	-8.2	16.2	nt
CCOc1cc(/C=C2\C(=O)ON=C2c2ccccc2)cc(Br)c1O	9.4	18.3	48.3	11.6	45.2*	-8.1	30.1*
Cc1cccc(NC(=O)CSc2nc3ccccc3c3nc(CCc4c(C)n[nH]c4C)nn23)c1	21.8	18.4	10.5	9.5	41.4*	nt	13.5
COC(=O)[C@]1(Cc2ccccc2)N[C@H](c2ccc(-c3ccccc3)cc2)[C@@H]2C(=O)N(C)C(=O)[C@@H]21	2.4	nt	18.2	13.5	44.6*	11.9	18.8
O=C1N=c2ccc(Br)cc2=C1c1sc(=O)[nH]c1O	24.0	14.5	-5.7	-16.4	-6.5	nt	nt
